Inconclusive results are not listed. Calls of active or inactive are those of the source. How the source made its calls, unless noted: active means hit-call score of the fitted dose curve at least 0.9, where 1 is the maximum; inactive means score below 0.9.
Test: UKN5_HCS_SBAD2_cell_viability: Viability Assessment in the University of Konstanz (UKN) Leist Lab Neurite Outgrowth Assay in human iPSC-derived immature Dorsal Root Ganglia Neurons (UKN5) (AID 2284056)
Details: not given
Summary of the method: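 iPSC-derived immature peripheral neurons (SBAD2) seeded on Matrigel with CHIR99021, SU5402 and DAPT, dosed 1 h later for 24 h. Viability from Hoechst H-33342 and calcein-AM live staining, high-content imaging; bidirectional fit versus DMSO.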

Question: Which outcome does the source give for Brc1cc(Br)c(Oc2cc(Br)c(Br)cc2Br)cc1Br here?
Answer: inactive

Question: Which outcome does the source give for Cc1ccccc1 here?
Answer: inactive

Question: For O.O=S(=O)([O-])[O-].[Mn+2], which AC50 is on record?
Answer: 18.8 µM (active)

Question: For CC(=O)OC/N=[N+](\C)[O-], which outcome is on record?
Answer: inactive

Test: CCTE_Shafer_MEA_dev_LDH: CCTE's Lactate Dehydrogenase Assay for Cytotoxicity in the Neural Network Formation Assay, Shafer Lab (AID 2284068; active means hit-call score of the fitted dose curve at least 0.9, where 1 is the maximum;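 further: exposure for twelve days from plating with re-dosing on DIV 5 and 9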)
Details: not given
Summary of the method: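 Developing rat cortical networks on MEA plates are exposed to compound for 12 days from plating. LDH activity is measured spectrophotometrically, with DMSO as baseline.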

Question: With BrC1CC(Br)CC(Br)CC(Br)CC(Br)CC(Br)C1 (configuration not stated) as the molecule, how does the AC50 read?
Answer: 10.6 µM (active)

Question: With CC(CNC(=S)[S-])NC(=S)[S-].[Zn+2] (configuration not stated) as the molecule, how does the AC50 read?
Answer: 39.4 µM (active)

Question: For Brc1cc(Br)c(Oc2cc(Br)c(Br)cc2Br)cc1Br, which AC50 is on record?
Answer: 7.47 µM (active)

Question: For F, which outcome is on record?
Answer: inactive

Question: With [O]=[V]([OH])([OH])[OH] as the molecule, how does the AC50 read?
Answer: 24.3 µM (active)

Question: Which AC50 does the source give for CCCCCC(C)(CC)C(=O)NC (configuration not stated) here?
Answer: 50 µM (active)

Question: Which AC50 does the source give for C[C@@H]1CCO[C@H]2Cn3cc(C(=O)NCc4ccc(F)cc4F)c(=O)c(O)c3C(=O)N12 here?
Answer: 1.07 µM (active)

Question: With CN(C)CCCn1cc(C2=C(c3c[nH]c4ccccc34)C(=O)NC2=O)c2ccccc21 as the molecule, how does the AC50 read?
Answer: 7.97 µM (active)

Question: For CCCCCC=C(C)C(CC)CCO (configuration not stated), which outcome is on record?
Answer: inactive

Question: For CCc1ccccc1, which AC50 is on record?
Answer: 0.299 µM (active)

Question: Which outcome does the source give for C[C@@H]1CC[C@@H](C(C)(C)O)[C@H](O)C1 here?
Answer: inactive

Question: For CC(C)O, which outcome is on record?
Answer: inactive

Test: UKN5_HCS_SBAD2_neurite_outgrowth: University of Konstanz (UKN) Leist Lab Neurite Outgrowth Assay in human iPSC-derived immature Dorsal Root Ganglia Neurons (UKN5) (AID 2284070)
Details: actives raise or lower the signal
Summary of the method: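 Human iPSC-derived immature DRG neurons (SBAD2) on Matrigel with CHIR99021 (1.5 uM), SU5402 (5 uM), DAPT (5 uM); compounds added 1 h post-seeding for 24 h. Calcein-AM neurite area imaged; bidirectional fit vs DMSO.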

Question: With Brc1cc(Br)c(Oc2cc(Br)c(Br)cc2Br)cc1Br as the molecule, how does the outcome read?
Answer: inactive

Question: Which outcome does the source give for Cc1ccccc1 here?
Answer: inactive

Question: For O.O=S(=O)([O-])[O-].[Mn+2], which outcome is on record?
Answer: inactive

Question: Which AC50 does the source give for CC(=O)OC/N=[N+](\C)[O-] here?
Answer: 613 µM (active)

Test: CCTE_Shafer_MEA_dev_AB: CCTE's Alamar Blue Assay for Cytotoxicity in the Neural Network Formation Assay, Shafer Lab (AID 2284083; active means hit-call score of the fitted dose curve at least 0.9, where 1 is the maximum;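 further: resazurin reduction fluorescence as viability of cultured neurons; twelve days of exposure from plating with re-dosing on DIV 5 and 9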)
Details: not given
Summary of the method: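 Cytotoxicity companion to the developmental MEA: primary rat cortical neurons, 12-day exposure starting day 0, compound refreshed DIV 5 and 9; resazurin fluorescence, fitted against DMSO vehicle.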

Question: With BrC1CC(Br)CC(Br)CC(Br)CC(Br)CC(Br)C1 (configuration not stated) as the molecule, how does the AC50 read?
Answer: 12.6 µM (active)

Question: For CC(CNC(=S)[S-])NC(=S)[S-].[Zn+2] (configuration not stated), which AC50 is on record?
Answer: 32.2 µM (active)

Question: Which outcome does the source give for CC(=O)N[C@@H](CC(=O)O)C(=O)O here?
Answer: inactive

Question: For Brc1cc(Br)c(Oc2cc(Br)c(Br)cc2Br)cc1Br, which outcome is on record?
Answer: inactive

Question: With F as the molecule, how does the outcome read?
Answer: inactive

Question: With [O]=[V]([OH])([OH])[OH] as the molecule, how does the AC50 read?
Answer: 28 µM (active)

Question: With C[C@@H]1CCO[C@H]2Cn3cc(C(=O)NCc4ccc(F)cc4F)c(=O)c(O)c3C(=O)N12 as the molecule, how does the AC50 read?
Answer: 1.8 µM (active)

Question: With CN(C)CCCn1cc(C2=C(c3c[nH]c4ccccc34)C(=O)NC2=O)c2ccccc21 as the molecule, how does the AC50 read?
Answer: 7.86 µM (active) [middle of 4 runs]

Question: For CCCCCC=C(C)C(CC)CCO (configuration not stated), which outcome is on record?
Answer: inactive

Question: For CCc1ccccc1, which AC50 is on record?
Answer: 0.476 µM (active)

Question: For CC(C)O, which outcome is on record?
Answer: inactive

Test: CCTE_Shafer_MEA_dev_mutual_information_norm: CCTE's Neural Network Formation Assay for Mutual Information Normalization, Shafer Lab (AID 2284091);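 on AC50: mutual information between electrodes summarised as area under curve across four recording days; potency is for a decrease in mutual information relative to DMSO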
Details: not given
Summary of the method: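 Primary rat cortical neurons on PEI-coated 48-well MEA plates, 1.5 x 10^5 cells/well, exposed from day 0 through day 12 with re-dosing at DIV 5 and 9. Mutual information between electrodes recorded days 5, 7, 9, 12; trapezoidal AUC, loss-of-signal fit versus DMSO.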

Question: Which AC50 does the source give for BrC1CC(Br)CC(Br)CC(Br)CC(Br)CC(Br)C1 (configuration not stated) here?
Answer: 2.73 µM (active)

Question: With CC(CNC(=S)[S-])NC(=S)[S-].[Zn+2] (configuration not stated) as the molecule, how does the AC50 read?
Answer: 4.05 µM (active)

Question: With CC(=O)N[C@@H](CC(=O)O)C(=O)O as the molecule, how does the outcome read?
Answer: inactive

Question: With CC(C)c1nn(C(=O)NC(C)(C)C)c(=O)n1N as the molecule, how does the outcome read?
Answer: inactive

Question: With Cc1[nH]n(C)c(=O)c1C(=O)c1ccc(C(F)(F)F)cc1S(C)(=O)=O as the molecule, how does the outcome read?
Answer: inactive

Question: Which outcome does the source give for Brc1cc(Br)c(Oc2cc(Br)c(Br)cc2Br)cc1Br here?
Answer: inactive

Question: With F as the molecule, how does the outcome read?
Answer: inactive

Question: With [O]=[V]([OH])([OH])[OH] as the molecule, how does the AC50 read?
Answer: 4.55 µM (active)

Question: Which outcome does the source give for CCCCCC(C)(CC)C(=O)NC (configuration not stated) here?
Answer: inactive

Question: With C[C@@H]1CCO[C@H]2Cn3cc(C(=O)NCc4ccc(F)cc4F)c(=O)c(O)c3C(=O)N12 as the molecule, how does the AC50 read?
Answer: 1.55 µM (active)

Question: Which outcome does the source give for CCCCCC=C(C)C(CC)CCO (configuration not stated) here?
Answer: inactive

Question: Which outcome does the source give for CCc1ccccc1 here?
Answer: inactive

Question: Which outcome does the source give for C[C@@H]1CC[C@@H](C(C)(C)O)[C@H](O)C1 here?
Answer: inactive

Question: Which outcome does the source give for CC(C)O here?
Answer: inactive

Test: UKN2_HCS_IMR90_neural_migration: University of Konstanz (UKN) Leist Lab Neural Crest Cell Migration Assay in human induced IMR90 Pluripotent Stem Cells (UKN2) (AID 2284204)
Details: actives raise or lower the signal
Summary of the method: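 iPSC-derived IMR90 neural crest cells seeded around stoppers on PLO/laminin/fibronectin; migration started in N2-S medium with EGF/FGF, compounds added after 24 h for 24 h. Migration into cell-free area imaged after calcein-AM/Hoechst staining; bidirectional fit versus DMSO.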

Question: With BrC1CC(Br)CC(Br)CC(Br)CC(Br)CC(Br)C1 (configuration not stated) as the molecule, how does the AC50 read?
Answer: 5.5 µM (active)

Question: With CC(CNC(=S)[S-])NC(=S)[S-].[Zn+2] (configuration not stated) as the molecule, how does the outcome read?
Answer: inactive

Question: For CC(=O)N[C@@H](CC(=O)O)C(=O)O, which outcome is on record?
Answer: inactive

Question: For CC(C)c1nn(C(=O)NC(C)(C)C)c(=O)n1N, which outcome is on record?
Answer: inactive

Question: For Cc1[nH]n(C)c(=O)c1C(=O)c1ccc(C(F)(F)F)cc1S(C)(=O)=O, which outcome is on record?
Answer: inactive

Question: Which outcome does the source give for Brc1cc(Br)c(Oc2cc(Br)c(Br)cc2Br)cc1Br here?
Answer: inactive

Question: With CCCCCC(C)(CC)C(=O)NC (configuration not stated) as the molecule, how does the outcome read?
Answer: inactive

Question: For C[C@@H]1CCO[C@H]2Cn3cc(C(=O)NCc4ccc(F)cc4F)c(=O)c(O)c3C(=O)N12, which outcome is on record?
Answer: inactive

Question: With Cc1ccccc1 as the molecule, how does the outcome read?
Answer: inactive

Question: Which outcome does the source give for CCCCCC=C(C)C(CC)CCO (configuration not stated) here?
Answer: inactive

Question: For O.O=S(=O)([O-])[O-].[Mn+2], which outcome is on record?
Answer: inactive

Question: Which outcome does the source give for CCc1ccccc1 here?
Answer: inactive

Question: With C[C@@H]1CC[C@@H](C(C)(C)O)[C@H](O)C1 as the molecule, how does the outcome read?
Answer: inactive

Question: For CC(C)O, which outcome is on record?
Answer: inactive

Question: For CC(=O)OC/N=[N+](\C)[O-], which outcome is on record?
Answer: inactive

Test: UKN4_HCS_LUHMES_neurite_outgrowth: University of Konstanz (UKN) Leist Lab Neurite Outgrowth Assay in human LUHMES cells (UKN4) (AID 2284206)
Details: actives raise or lower the signal
Summary of the method: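 LUHMES neuronal precursors differentiated 2 days, replated without cAMP/GDNF, then exposed to chemicals for 24 h. Neurite area imaged by high-content microscopy after calcein-AM staining; Hoechst H-33342 marks viability. Bidirectional fit versus DMSO.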

Question: Which outcome does the source give for Brc1cc(Br)c(Oc2cc(Br)c(Br)cc2Br)cc1Br here?
Answer: inactive

Question: Which outcome does the source give for Cc1ccccc1 here?
Answer: inactive

Question: Which outcome does the source give for O.O=S(=O)([O-])[O-].[Mn+2] here?
Answer: inactive

Question: Which AC50 does the source give for CC(=O)OC/N=[N+](\C)[O-] here?
Answer: 721 µM (active)

Test: IUF_NPC1a_proliferation_area_72hr: Leibniz Research Institute for Environmental Medicine (IUF) 72-hour Neural Progenitor Cell Proliferation Area Assay (NPC1a) (AID 2284208)
Details: not given
Summary of the method: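 Proliferation read as increase in sphere area by phase-contrast imaging over 72 h continuous compound exposure (no renewal) of hNPC spheres grown with EGF/FGF at 37C, 5% CO2. Growth-factor withdrawal served as positive control; DMSO as baseline.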

Question: For BrC1CC(Br)CC(Br)CC(Br)CC(Br)CC(Br)C1 (configuration not stated), which outcome is on record?
Answer: inactive

Question: Which outcome does the source give for CC(CNC(=S)[S-])NC(=S)[S-].[Zn+2] (configuration not stated) here?
Answer: inactive

Question: For CC(=O)N[C@@H](CC(=O)O)C(=O)O, which outcome is on record?
Answer: inactive

Question: With CC(C)c1nn(C(=O)NC(C)(C)C)c(=O)n1N as the molecule, how does the outcome read?
Answer: inactive

Question: Which outcome does the source give for Cc1[nH]n(C)c(=O)c1C(=O)c1ccc(C(F)(F)F)cc1S(C)(=O)=O here?
Answer: inactive

Question: With CCCCOCCOP(=O)(O)OCCOCCCC as the molecule, how does the outcome read?
Answer: inactive

Question: With CCCCCC(C)(CC)C(=O)NC (configuration not stated) as the molecule, how does the outcome read?
Answer: inactive

Question: Which outcome does the source give for C[C@@H]1CCO[C@H]2Cn3cc(C(=O)NCc4ccc(F)cc4F)c(=O)c(O)c3C(=O)N12 here?
Answer: inactive

Question: With CN(C)CCCn1cc(C2=C(c3c[nH]c4ccccc34)C(=O)NC2=O)c2ccccc21 as the molecule, how does the AC50 read?
Answer: 11.6 µM (active)

Question: With CCCCCC=C(C)C(CC)CCO (configuration not stated) as the molecule, how does the outcome read?
Answer: inactive

Question: Which outcome does the source give for CCc1ccccc1 here?
Answer: inactive

Question: With C[C@@H]1CC[C@@H](C(C)(C)O)[C@H](O)C1 as the molecule, how does the outcome read?
Answer: inactive

Question: With CC(C)O as the molecule, how does the outcome read?
Answer: inactive

— PubChem BioAssay (EPA / NIEHS)
